Experimental data taken from the supplement of paper PMC9262897, “Low-cost anti-mycobacterial drug discovery using engineered E. coli” (Nature Communications, 2022).
Structures can show the parent of a compound that is named as a salt. ± gives the standard deviation of the averaged measurements.

How the values were obtained:
Assay in all cases: growth (OD600 after 10 h); higher = more growth (less inhibition)
[1] = system: E. coli TESEC Alr+ wild-type control; conditions: compound 0.1 mM; raw OD600 reference: median of DMSO wells 0.241, cell-free background 0.041
Protocol: (§1)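 TESEC Mtb Alr E. coli, or the Alr+ wild-type control, in 384-well plates with Prestwick library compounds at 0.1 mM and 1% DMSO, across arabinose induction levels of 1E3 to 1E7 nM. Growth is read as OD600 after 10 h at 37 °C in triplicate biological replicates.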

E. coli TESEC Mtb Alr [2] = conditions: compound 0.1 mM
Protocol: as §1

E. coli TESEC Mtb Asd = conditions: compound 0.1 mM
Protocol: (§2)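 TESEC E. coli strains in which the native enzyme is deleted and replaced by arabinose-inducible Mtb Asd, DapB, CysH or TrpD, each grown in its selective medium. Strains were screened against the Prestwick library at 0.1 mM and 1% DMSO in 384-well format at low and high arabinose induction. Growth is read as OD600 after 10 h in triplicate.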

E. coli TESEC Mtb DapB = conditions: compound 0.1 mM
Protocol: as §2

[3] = system: E. coli TESEC Alr+ wild-type control; conditions: compound 0.1 mM; raw OD600 reference: median of DMSO wells 0.49, cell-free background 0.052
Protocol: (§3)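 TESEC Mtb Alr E. coli (ΔaraC ΔtolC ΔentC Δalr ΔdadX, arabinose-inducible Mtb Alr) or the Alr+ wild-type control strain, grown in defined M9-fructose medium without D-alanine in 96-well plates with Prestwick library compounds at 0.1 mM and 1% DMSO. Low Alr induction is 0.1 µM arabinose and high induction is 10 mM arabinose.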

E. coli TESEC Mtb Alr [4] = conditions: compound 0.1 mM; remark: listed apart in the source
Protocol: as §3

[5] = arabinose 1000 nM, raw OD600 reference: median of DMSO wells 0.294, cell-free background 0.041
[6] = arabinose 10000 nM, raw OD600 reference: median of DMSO wells 0.264, cell-free background 0.041
[7] = arabinose 100000 nM, raw OD600 reference: median of DMSO wells 0.201, cell-free background 0.041
[8] = arabinose 1000000 nM, raw OD600 reference: median of DMSO wells 0.193, cell-free background 0.041
[9] = arabinose 10000000 nM, raw OD600 reference: median of DMSO wells 0.146, cell-free background 0.041
[10] = arabinose induction (level): High, raw OD600 reference: median of DMSO wells 0.331, cell-free background 0.041
[11] = arabinose induction (level): Low, raw OD600 reference: median of DMSO wells 0.417, cell-free background 0.041
[12] = arabinose induction (level): High, raw OD600 reference: median of DMSO wells […], cell-free background 0.041
[13] = arabinose induction (level): Low, raw OD600 reference: median of DMSO wells 0.227, cell-free background 0.041
[14] = arabinose 100 nM, raw OD600 reference: median of DMSO wells 0.413, cell-free background 0.052
[15] = arabinose 10000000 nM, raw OD600 reference: median of DMSO wells […], cell-free background 0.052

Compound	growth [1]	growth (E. coli TESEC Mtb Alr [2]; [5])	growth (E. coli TESEC Mtb Alr [2]; [6])	growth (E. coli TESEC Mtb Alr [2]; [7])	growth (E. coli TESEC Mtb Alr [2]; [8])	growth (E. coli TESEC Mtb Alr [2]; [9])	growth (E. coli TESEC Mtb Asd; [10])	growth (E. coli TESEC Mtb Asd; [11])	growth (E. coli TESEC Mtb DapB; [12])	growth (E. coli TESEC Mtb DapB; [13])	growth [3]	growth (E. coli TESEC Mtb Alr [4]; [14])	growth (E. coli TESEC Mtb Alr [4]; [15])
COc1ccc2cc(CCC(C)=O)ccc2c1 [Nabumetone]	0.168 ± 0.0082	0.208 ± 0.028	0.2236 ± 0.0013	0.152 ± 0.012	0.109 ± 0.0058	0.14 ± 0.0083	0.304 ± 0.073	0.247 ± 0.04	0.175 ± 0.0022	0.187 ± 0.0098	0.485 ± 0.0083	0.399 ± 0.01	0.297 ± 0.017
CCN(CC)CCNc1ccc(CO)c2sc3ccccc3c(=O)c12 [Hycanthone]	0.0743 ± 0.0024	0.0851 ± 0.0084	0.0559 ± 0.00057	0.1 ± 0.0034	0.0552 ± 0.00075	0.0769 ± 0.0069	0.0901 ± 0.025	0.075 ± 0.0065	0.21 ± 0.027	0.163 ± 0.01	0.377 ± 0.0077	0.365 ± 0.042	0.232 ± 0.033
CC#C[C@]1(O)CC[C@H]2[C@@H]3CCC4=CC(=O)CCC4=C3[C@@H](c3ccc(N(C)C)cc3)C[C@@]21C [Mifepristone]	0.142 ± 0.0098	0.181 ± 0.013	0.207 ± 0.016	0.138 ± 0.0049	0.0733 ± 0.003	0.1374 ± 0.00076	0.241 ± 0.077	0.216 ± 0.015	0.199 ± 0.0078	0.236 ± 0.013	0.337 ± 0.037	0.411 ± 0.009	0.116 ± 0.012
CC[C@H](C)[C@H]1O[C@]2(CC[C@@H]1C)C[C@@H]1C[C@@H](CC=C(C)C(O[C@H]3C[C@H](OC)[C@@H](O[C@H]4C[C@H](OC)[C@@H](O)[C@H](C)O4)[C@H](C)O3)[C@@H](C)C=CC=C3CO[C@@H]4[C@H](O)C(C)=C[C@@H](C(=O)O1)[C@]34O)O2 (some centres undefined) [Ivermectin]	0.315 ± 0.013	0.361 ± 0.0096	0.291 ± 0.0046	0.393 ± 0.048	0.209 ± 0.0085	0.222 ± 0.0088	0.343 ± 0.072	0.318 ± 0.13	0.281 ± 0.035	0.28 ± 0.041	0.525 ± 0.066	0.473 ± 0.046	0.409 ± 0.038
CNNCc1ccc(C(=O)NC(C)C)cc1 [Procarbazine hydrochloride]	0.251 ± 0.0067	0.304 ± 0.012	0.282 ± 0.0077	0.217 ± 0.028	0.177 ± 0.019	0.151 ± 0.0024	0.359 ± 0.043	0.476 ± 0.083	0.2 ± 0.017	0.27 ± 0.022	0.454 ± 0.01	0.4235 ± 0.0022	0.312 ± 0.02
NC(=O)c1ccc[n+]([C@@H]2O[C@H](COP(=O)([O-])OP(=O)(O)OC[C@H]3O[C@@H](n4cnc5c(N)ncnc54)[C@H](O)[C@@H]3O)[C@@H](O)[C@H]2O)c1 [Nadide]	0.282 ± 0.006	0.363 ± 0.018	0.339 ± 0.0072	0.238 ± 0.031	0.245 ± 0.0026	0.175 ± 0.0086	0.428 ± 0.012	0.441 ± 0.0097	0.21 ± 0.0067	0.216 ± 0.02	0.564 ± 0.14	0.415 ± 0.025	0.416 ± 0.0063
CCCOc1ccccc1-c1nc2[nH]nnc2c(=O)[nH]1 [Zaprinast]	0.205 ± 0.0049	0.229 ± 0.0072	0.257 ± 0.0057	0.162 ± 0.016	0.173 ± 0.0024	0.138 ± 0.0042	0.268 ± 0.029	0.313 ± 0.046	0.191 ± 0.0075	0.199 ± 0.024	0.507 ± 0.057	0.396 ± 0.0084	0.289 ± 0.0088
C#CCN[C@@H]1CCc2ccccc21 [Rasagiline]	0.224 ± 0.0077	0.281 ± 0.012	0.263 ± 0.011	0.19 ± 0.011	0.194 ± 0.023	0.142 ± 0.0024	0.245 ± 0.065	0.342 ± 0.075	0.186 ± 0.0077	0.243 ± 0.025	0.547 ± 0.014	0.421 ± 0.011	0.322 ± 0.0094
CC(NCCc1ccc(O)cc1)C(O)c1ccc(O)cc1 (centres undefined) [Ritodrine hydrochloride]	0.234 ± 0.0026	0.313 ± 0.011	0.2537 ± 0.0014	0.21 ± 0.032	0.176 ± 0.0022	0.144 ± 0.0063	0.251 ± 0.027	0.348 ± 0.055	0.179 ± 0.0043	0.185 ± 0.01	0.56 ± 0.074	0.408 ± 0.0081	0.36 ± 0.019
COCCOC(=O)C1=C(C)NC(C)=C(C(=O)OC(C)C)C1c1cccc([N+](=O)[O-])c1 (centres undefined) [Nimodipine]	0.18 ± 0.017	0.176 ± 0.062	0.0601 ± 0.0043	0.154 ± 0.0027	0.0632 ± 0.0037	0.08053 ± 0.00035	0.274 ± 0.024	0.487 ± 0.0068	0.169 ± 0.016	0.197 ± 0.037	0.325 ± 0.004	0.404 ± 0.025	0.0716 ± 0.011
COc1ccc2cc([C@H](C)C(=O)O)ccc2c1 [Naproxen]	0.26 ± 0.0081	0.265 ± 0.029	0.249 ± 0.014	0.187 ± 0.012	0.168 ± 0.0019	0.132 ± 0.0043	0.247 ± 0.028	0.426 ± 0.063	0.18 ± 0.062	0.217 ± 0.027	0.5599 ± 0.0025	0.42 ± 0.0057	0.293 ± 0.019
CC(Cc1cccc(C(F)(F)F)c1)NCCOC(=O)c1ccccc1 (centres undefined) [Benfluorex]	0.174 ± 0.0053	0.15 ± 0.094	0.163 ± 0.0039	0.209 ± 0.0022	0.0479 ± 0.0001	0.0634 ± 0.0014	0.163 ± 0.014	0.153 ± 0.0072	0.149 ± 0.0064	0.1621 ± 0.00032	0.405 ± 0.013	0.411 ± 0.01	0.0607 ± 0.0052
O=C1C(=O)c2ccccc2C(O)=C1C1CCC(c2ccc(Cl)cc2)CC1 (centres undefined) [Atovaquone]	0.171 ± 0.0064	0.2 ± 0.0057	0.182 ± 0.015	0.151 ± 0.015	0.105 ± 0.0069	0.133 ± 0.0044	0.271 ± 0.12	0.23 ± 0.017	0.199 ± 0.009	0.204 ± 0.015	0.545 ± 0.044	0.442 ± 0.023	0.231 ± 0.025
